The source of these data is PubChem BioAssay.

For orientation: inhibition means the drop in the measured response relative to a control, in per cent.

The nature of experiment [1]: rapamycin-like changes in RPL19A-GFP expression – cell-based, S. cerevisiae, multiplex flow cytometry, primary screen (AID 1862; in the data active means percent of DMSO control GFP below about 86%;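 further: lower values mimic rapamycin by blocking the RPL19A rise seen in DMSO cells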). The settings on record: S. cerevisiae RPL19A-GFP strain, flow cytometry fluorescence, 3 h; at 10 µM; stronger effect = lower value. (In flow cytometry, cells or beads pass a laser one at a time.)
A short description of experiment [2]: TOR pathway GLN3 branch reporter MEP2-GFP changes – S. cerevisiae, multiplex flow cytometry, primary screen (AID 1867;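 active means GFP response, as percent of the DMSO control, above the screen-wide mean plus 3 SD, about 139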;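 further: median GFP channel fluorescence of barcode-gated MEP2-GFP cells measured by flow cytometry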). The conditions noted are these: S. cerevisiae MEP2-GFP strain, 3 h, at 10 µM, stronger effect = higher value, 100% means same as DMSO wells.
The nature of experiment [3]: TOR pathway RTG branch CIT2 reporter changes – S. cerevisiae, GFP fusion, multiplex flow cytometry, primary screen (AID 1870;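 active means percent response above a set limit, the screen-wide mean plus 3 SD, cut at about 130% in these data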;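 further: barcoded CIT2-GFP strain pooled with four other GFP strains with rapamycin as positive control; median GFP fluorescence per well over plate mean of DMSO wells so 100% = DMSO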). The conditions noted are these: S. cerevisiae CIT2-GFP expression, 3 h, at 10 µM, stronger effect = higher value.
The nature of experiment [4]: TOR pathway LAP4-GFP level changes – S. cerevisiae, multiplex flow cytometry, primary screen (AID 1873;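 active means GFP signal, as percent of the solvent control, above the screen mean plus 3 SD, about 149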). The conditions noted are these: S. cerevisiae LAP4-GFP expression, 3 h, at 10 µM, stronger effect = higher value.
The nature of experiment [5]: reduced mouse 2C T cell binding to pMHC/ICAM-1 vesicles – MLPCN validation set, flow cytometry, LFA-1/ICAM-1 modulator project, pilot screen (AID 2523;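 active means response below a set limit, under 55% cells CD8-positive and vesicle-bound, and CD8 cells' 90th-percentile brightness under 279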;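 on vesicle binding response: mean PE anti-B7-1 fluorescence of CD8+ cells relative to row control; 100% = QL9-loaded vesicles with DMSO vehicle in the same plate row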). The settings on record: 2C mouse CD8+ T cells, at 7 µM, stronger effect = lower value; double positive events: measured here: CD8+/vesicle+ event percentage.
Experiment [6] concerns the target Integrin beta-1 (Homo sapiens) + Integrin alpha-4 (Homo sapiens) (UniProt P13612+P05556). Put plainly: alpha4beta1 integrin LIBS antibody binding reduction – U937 cells, HUTS-21 mAb, flow cytometry, validation set, VLA-4 allosteric modulator project, pilot screen (AID 2674;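 active means inhibition above 50%, about 3 SD of the validation set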;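 further: antibody binding induced by the VLA-4 ligand LDV present at three times its Kd; 0% = LDV ligand with antibody and no compound and 100% = antibody without LDV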). The conditions noted are these: HUTS-21 LIBS mAb binding, at 6.7 µM, stronger effect = higher value, binding induced by LDV ligand.

Experiment [7] in a line: calorie-restriction mimetic ROS inhibitors, yeast – validation compound set, pilot screen (AID 2706;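 active means superoxide response below 65% of plate, a cut near 3 SD across the whole screen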;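 further: yeast exposed to compound for one week at 30 degrees C before staining; 100% = mean of all compound wells on the same plate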). The settings on record: S. cerevisiae aging, superoxide DHE fluorescence; at 10 µM, stronger effect = lower value.
The target of experiment [8] is Beta-adrenergic receptor kinase 1 (Homo sapiens) (UniProt P25098). The experiment in a line: GRK2 binders displacing RNA aptamer, biochemical, validation, human GRK2, bead flow cytometry (AID 488806;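 active means aptamer binding inhibition above 30%, about 3 SD of noise from non-fluorescent compounds; inactive means inhibition at or below 30%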). The settings on record: bead-bound GRK2, FAM-aptamer displacement, at 10 µM, stronger effect = higher value.
The target of experiment [9] is Beta-2 adrenergic receptor (Homo sapiens) (UniProt P07550). The experiment in a line: agonist-induced loss of surface beta2AR – cell-based, FAP fluorogen, flow cytometry, validation set, pilot screen (AID 504459;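 active means percent response above 42, roughly 3 SD of non-fluorescent test compounds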;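 further: agonist-driven loss of surface beta2AR via internalization measured by FAP dye flow cytometry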). The settings on record: Am2.2-beta2AR cells, at 10 µM, stronger effect = higher value.
Experiment [10] deals with AP-2 complex subunit beta (Homo sapiens) (UniProt P63010). The experiment in a line: beta-arrestin/AP2 interaction blockers – biochemical, validation set, GST-AP2 beads, flow cytometry, pilot screen (AID 504541;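 active means inhibition above 54%, about 3 SD of non-fluorescent compounds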;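 further: AP2 carries R879A mutation and is captured from E. coli lysate; bead-bound FITC arrestin peptide fluorescence measuring arrestin peptide binding to AP2; 0% = DMSO wells and 100% = excess unlabeled arrestin peptide control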). The settings on record: FITC arrestin peptide, at 10 µM, stronger effect = higher value, AP2 beta2 appendage fragment, R879A mutant.
Experiment [11] is described as follows: cytosolic pH regulators acting via V-ATPase – S. cerevisiae, pHLuorin, HTS validation (AID 504600).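 Further: plate controls were DMSO for no effect and reference compound for full effect.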 The conditions noted are these: V-ATPase proton transport, at 10 µM, stronger effect = higher value.
Experiment [12] relates to anti-desmoglein-3 scFv antibody binding to human DSG3. The experiment in a line: blockers of pathogenic pemphigus antibody–desmoglein-3 binding – biochemical, validation compound set, bead-based, flow cytometry, pilot screen (AID 588368;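 active means binding below the plate cutoff, the plate median minus 3 SD, with a reading above zero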;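 further: signal is the median channel fluorescence of bead-bound GFP antibody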). The conditions noted are these: Protein G beads, DSG3-Fc, scFv-GFP binding, at 10 µM, stronger effect = lower value.
Experiment [13] in a line: Nile Red efflux blockade in pump-expressing yeast – validation compound set, multiplex, phenotypic, pilot screen (AID 588506;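 active means efflux inhibition above 0.42, the validation set average plus 4 SD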;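 further: Nile Red retained in cells so higher fluorescence means more efflux inhibition; 0 = negative control wells and 1 = enniatin B 25 µM full block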). The settings on record: S. cerevisiae pump-expressing triplex, Nile Red efflux flow cytometry; at 10 µM; stronger effect = higher value; the pumps come from Candida albicans.
Experiment [14] concerns the target ATP-binding cassette sub-family B member 6 (Homo sapiens) (UniProt Q9NP58). Put plainly: blockers of ABCB6-driven porphyrin uptake – K562-ABCB6 cells, flow cytometry, validation set, pilot screen (AID 588550;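 active means inhibition above the screen-wide mean plus 3 SD, about 51%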;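 further: 0% = DMSO wells and 100% = benzethonium chloride 70 µM positive control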). The settings on record: K562-ABCB6 porphyrin accumulation, 1 h, at 10 µM, stronger effect = higher value.
Experiment [15] can be described thus: AML differentiation inducers, ER-HoxA9 marrow cells – cell-based, GFP/MAC1 double positive, flow cytometry, validation set, primary screen (AID 588685;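 active means differentiation response of at least 50%, scaled between solvent and reference control, from cells with both markers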;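 further: compound exposure lasts four days before antibody staining and flow analysis; 0% = DMSO wells and 100% = 5 µM fulvestrant positive control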). The conditions noted are these: stronger effect = higher value, normalized: vehicle 0, fulvestrant 100.
Experiment [16] in a line: yeast AGP1-GFP level changes, GLN3 branch – cell-based, multiplex flow cytometry, S. cerevisiae, primary screen (AID 1887;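 active means GFP signal above the screen-wide mean plus 3 SD, that is over about 124.5% of the solvent control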;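 further: AGP1-GFP fusion strain of S. cerevisiae within a five-strain barcoded multiplex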). The conditions noted are these: 3 h, at 10 µM, stronger effect = higher value.
A short description of experiment [17]: hit retest on RPL19A-GFP reporter strain – cell-based, S. cerevisiae, flow cytometry, cherry picks, mother/daughter gates, confirmation (AID 2270;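 active means GFP response below 50% of the DMSO control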). The settings on record: 3 h, at 10 µM, stronger effect = lower value, 100 = same GFP as DMSO wells.
Experiment [18] in a line: yeast TOR pathway reporter LAP4-GFP change – cell-based, cherry picks, flow cytometry, mother/daughter gates, confirmation (AID 2271;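 active means GFP response above 150% of the DMSO control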;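 further: ratio of sample to DMSO plate mean so 100% equals DMSO level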). The conditions noted are these: S. cerevisiae LAP4-GFP strain, 3 h, at 10 µM, stronger effect = higher value, 100 means same as DMSO control.
The nature of experiment [19]: TOR pathway reporter MEP2-GFP, retest of hits – S. cerevisiae, flow cytometry GFP, cherry picks, confirmation (AID 2272;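 active means GFP response above 150% of the DMSO control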;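 further: ratio of well signal to plate DMSO mean so 100% equals DMSO level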). The conditions noted are these: S. cerevisiae MEP2-GFP strain, 3 h, at 10 µM, stronger effect = higher value.
Experiment [20] is described as follows: TOR pathway CIT2 reporter hit retest – S. cerevisiae, GFP fusion, cherry picks, mother/daughter gates, confirmation (AID 2274;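 active means GFP response above 150% of the DMSO level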). The conditions noted are these: S. cerevisiae CIT2-GFP strain, flow cytometry, 3 h, at 10 µM, stronger effect = higher value.
[21] abbreviates: measured here: daughter cell gate.
[22] abbreviates: measured here: mother cell gate.
[23] abbreviates: measured here: daughter cell gate response.
[24] abbreviates: measured here: mother cell gate response.

Records with an inconclusive call do not appear. Activity calls are given as the source filed them. Unless noted, no stated cut-off is given here; in the data, active means response above about 15%; inactive means the rest.

Beta-adrenergic receptor kinase 1 (Homo sapiens), sequence (P25098 whole entry, looked up): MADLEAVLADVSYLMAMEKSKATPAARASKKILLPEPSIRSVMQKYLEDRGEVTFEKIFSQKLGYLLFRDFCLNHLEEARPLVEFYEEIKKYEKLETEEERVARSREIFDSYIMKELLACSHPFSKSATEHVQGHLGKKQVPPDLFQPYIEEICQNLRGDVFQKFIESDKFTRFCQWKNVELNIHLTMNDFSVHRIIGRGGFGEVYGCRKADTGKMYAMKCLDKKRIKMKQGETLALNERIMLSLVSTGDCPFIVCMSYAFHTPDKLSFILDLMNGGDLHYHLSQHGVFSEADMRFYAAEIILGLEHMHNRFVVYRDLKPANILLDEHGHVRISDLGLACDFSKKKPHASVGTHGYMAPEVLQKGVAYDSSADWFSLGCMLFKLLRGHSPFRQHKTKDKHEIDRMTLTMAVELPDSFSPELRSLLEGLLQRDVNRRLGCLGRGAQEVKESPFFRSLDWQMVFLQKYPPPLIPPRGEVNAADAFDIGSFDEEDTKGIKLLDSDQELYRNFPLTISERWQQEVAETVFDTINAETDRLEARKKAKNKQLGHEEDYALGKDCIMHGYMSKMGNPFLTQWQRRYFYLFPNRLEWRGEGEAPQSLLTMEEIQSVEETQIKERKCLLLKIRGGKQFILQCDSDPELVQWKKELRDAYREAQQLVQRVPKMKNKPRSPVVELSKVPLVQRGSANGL
Integrin beta-1 (Homo sapiens) + Integrin alpha-4 (Homo sapiens), sequence (P05556 whole entry, looked up): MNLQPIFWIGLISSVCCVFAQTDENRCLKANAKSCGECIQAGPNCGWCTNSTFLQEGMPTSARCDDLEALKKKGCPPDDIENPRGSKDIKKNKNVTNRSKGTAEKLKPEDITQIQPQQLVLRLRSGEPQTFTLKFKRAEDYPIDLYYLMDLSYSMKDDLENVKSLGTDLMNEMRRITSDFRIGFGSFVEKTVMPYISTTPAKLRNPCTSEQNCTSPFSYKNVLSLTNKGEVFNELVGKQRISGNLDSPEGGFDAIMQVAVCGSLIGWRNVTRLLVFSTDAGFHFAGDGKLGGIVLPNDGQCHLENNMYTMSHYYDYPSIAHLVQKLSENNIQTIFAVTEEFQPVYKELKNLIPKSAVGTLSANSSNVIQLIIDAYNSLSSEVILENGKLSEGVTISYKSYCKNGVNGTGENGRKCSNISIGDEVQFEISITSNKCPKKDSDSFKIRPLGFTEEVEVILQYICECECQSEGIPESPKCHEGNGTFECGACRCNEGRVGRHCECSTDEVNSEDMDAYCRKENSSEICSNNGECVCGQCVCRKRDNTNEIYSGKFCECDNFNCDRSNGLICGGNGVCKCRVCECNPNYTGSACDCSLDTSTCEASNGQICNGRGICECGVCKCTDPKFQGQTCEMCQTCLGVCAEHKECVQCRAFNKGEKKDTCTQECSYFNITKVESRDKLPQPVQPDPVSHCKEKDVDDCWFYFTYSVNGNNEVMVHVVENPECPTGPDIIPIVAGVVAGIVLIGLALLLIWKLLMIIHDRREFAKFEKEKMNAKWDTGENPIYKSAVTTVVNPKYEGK
Integrin beta-1 (Homo sapiens) + Integrin alpha-4 (Homo sapiens), sequence (P13612 whole entry, looked up): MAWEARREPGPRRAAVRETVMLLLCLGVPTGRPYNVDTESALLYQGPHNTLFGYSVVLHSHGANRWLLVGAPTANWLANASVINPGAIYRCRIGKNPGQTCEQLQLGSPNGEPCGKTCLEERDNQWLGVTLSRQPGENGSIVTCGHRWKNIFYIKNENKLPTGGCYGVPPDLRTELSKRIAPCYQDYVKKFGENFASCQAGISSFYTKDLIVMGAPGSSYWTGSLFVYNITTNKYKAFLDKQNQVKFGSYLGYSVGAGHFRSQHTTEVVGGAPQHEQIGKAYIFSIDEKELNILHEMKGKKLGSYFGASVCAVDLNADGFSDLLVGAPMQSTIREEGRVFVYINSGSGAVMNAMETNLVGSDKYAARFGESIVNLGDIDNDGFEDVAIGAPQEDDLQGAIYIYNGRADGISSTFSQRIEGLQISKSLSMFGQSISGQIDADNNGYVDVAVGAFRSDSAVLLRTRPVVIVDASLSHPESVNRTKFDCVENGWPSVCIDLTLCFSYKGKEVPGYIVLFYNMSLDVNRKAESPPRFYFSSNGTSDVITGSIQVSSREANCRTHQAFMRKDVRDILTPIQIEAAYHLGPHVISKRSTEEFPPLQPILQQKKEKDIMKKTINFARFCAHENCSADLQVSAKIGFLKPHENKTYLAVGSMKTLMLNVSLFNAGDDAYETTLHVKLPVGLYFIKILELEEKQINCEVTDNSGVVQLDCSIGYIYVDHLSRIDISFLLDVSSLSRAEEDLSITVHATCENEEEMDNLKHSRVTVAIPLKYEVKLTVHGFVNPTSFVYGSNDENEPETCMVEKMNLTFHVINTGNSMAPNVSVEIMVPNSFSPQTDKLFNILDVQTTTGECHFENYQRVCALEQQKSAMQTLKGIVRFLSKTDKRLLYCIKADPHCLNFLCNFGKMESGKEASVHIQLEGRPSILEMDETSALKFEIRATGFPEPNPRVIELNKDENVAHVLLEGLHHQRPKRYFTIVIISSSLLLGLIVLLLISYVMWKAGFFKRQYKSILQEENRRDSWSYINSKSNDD
AP-2 complex subunit beta (Homo sapiens), sequence (P63010 whole entry, looked up, the tested form may be a part, one chain of several): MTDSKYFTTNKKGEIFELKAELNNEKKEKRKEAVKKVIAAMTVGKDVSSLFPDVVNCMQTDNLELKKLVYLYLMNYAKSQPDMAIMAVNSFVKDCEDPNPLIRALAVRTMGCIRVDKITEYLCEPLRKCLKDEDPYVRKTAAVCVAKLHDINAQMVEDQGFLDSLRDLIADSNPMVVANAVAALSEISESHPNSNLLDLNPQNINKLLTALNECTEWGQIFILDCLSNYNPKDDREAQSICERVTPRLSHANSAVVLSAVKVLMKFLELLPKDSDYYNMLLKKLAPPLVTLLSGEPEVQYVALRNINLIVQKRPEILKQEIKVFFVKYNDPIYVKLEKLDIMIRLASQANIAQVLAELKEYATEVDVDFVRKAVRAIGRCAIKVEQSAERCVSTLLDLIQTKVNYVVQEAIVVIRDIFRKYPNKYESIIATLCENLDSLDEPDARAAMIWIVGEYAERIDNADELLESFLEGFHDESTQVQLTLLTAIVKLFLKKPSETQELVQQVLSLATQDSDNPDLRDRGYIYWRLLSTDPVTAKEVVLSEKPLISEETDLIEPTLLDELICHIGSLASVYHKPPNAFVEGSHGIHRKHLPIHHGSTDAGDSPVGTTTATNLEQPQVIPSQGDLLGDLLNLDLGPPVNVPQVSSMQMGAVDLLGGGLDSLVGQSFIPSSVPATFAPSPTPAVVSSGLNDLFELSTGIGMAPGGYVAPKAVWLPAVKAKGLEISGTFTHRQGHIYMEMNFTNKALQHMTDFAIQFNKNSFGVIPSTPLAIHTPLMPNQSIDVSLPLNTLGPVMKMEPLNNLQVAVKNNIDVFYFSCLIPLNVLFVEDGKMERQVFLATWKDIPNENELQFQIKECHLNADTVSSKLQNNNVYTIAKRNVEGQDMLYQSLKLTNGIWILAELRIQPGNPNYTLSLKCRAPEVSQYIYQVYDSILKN
ATP-binding cassette sub-family B member 6 (Homo sapiens), sequence (Q9NP58 whole entry, looked up): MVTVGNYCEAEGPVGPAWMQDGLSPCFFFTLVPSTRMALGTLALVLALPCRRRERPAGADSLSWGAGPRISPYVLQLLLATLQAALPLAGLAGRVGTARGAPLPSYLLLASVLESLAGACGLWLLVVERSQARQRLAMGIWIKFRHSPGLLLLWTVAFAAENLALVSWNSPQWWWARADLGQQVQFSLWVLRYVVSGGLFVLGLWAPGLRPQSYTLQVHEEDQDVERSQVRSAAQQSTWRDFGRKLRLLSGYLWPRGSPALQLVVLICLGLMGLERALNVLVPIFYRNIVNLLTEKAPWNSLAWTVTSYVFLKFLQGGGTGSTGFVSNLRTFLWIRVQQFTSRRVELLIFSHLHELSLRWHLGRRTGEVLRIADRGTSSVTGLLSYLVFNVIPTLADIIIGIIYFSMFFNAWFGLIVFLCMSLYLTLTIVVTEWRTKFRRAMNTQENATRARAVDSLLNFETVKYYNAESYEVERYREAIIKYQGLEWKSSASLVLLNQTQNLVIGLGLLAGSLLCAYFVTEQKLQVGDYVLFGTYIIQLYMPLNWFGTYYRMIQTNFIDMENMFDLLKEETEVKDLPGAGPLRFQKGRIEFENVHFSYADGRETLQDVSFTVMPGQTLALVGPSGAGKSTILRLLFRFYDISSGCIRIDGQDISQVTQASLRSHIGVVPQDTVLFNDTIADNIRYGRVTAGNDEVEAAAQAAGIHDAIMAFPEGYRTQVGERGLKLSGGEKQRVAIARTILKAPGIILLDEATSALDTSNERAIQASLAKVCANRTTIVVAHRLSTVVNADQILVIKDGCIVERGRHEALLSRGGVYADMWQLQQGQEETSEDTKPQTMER
Beta-2 adrenergic receptor (Homo sapiens), sequence (P07550 whole entry, looked up): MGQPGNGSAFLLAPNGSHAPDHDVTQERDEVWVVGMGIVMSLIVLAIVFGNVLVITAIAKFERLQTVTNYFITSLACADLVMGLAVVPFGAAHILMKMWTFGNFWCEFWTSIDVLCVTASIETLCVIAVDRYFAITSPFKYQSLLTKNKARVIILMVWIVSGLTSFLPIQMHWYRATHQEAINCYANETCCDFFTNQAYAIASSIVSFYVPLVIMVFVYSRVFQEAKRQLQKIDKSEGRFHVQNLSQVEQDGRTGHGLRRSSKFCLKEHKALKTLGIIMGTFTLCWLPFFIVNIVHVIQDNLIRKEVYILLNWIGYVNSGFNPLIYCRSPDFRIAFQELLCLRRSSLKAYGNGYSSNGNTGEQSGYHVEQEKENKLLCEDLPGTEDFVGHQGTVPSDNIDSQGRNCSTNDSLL

With `Cc1ccc(NCCC(=O)c2ccccc2)cc1Cl`, the percent of DMSO control GFP in [1] was 86.2% (inactive). The GFP response vs DMSO in [2] was 110% (inactive); in experiment [4], 78.7% (inactive). Also, the percent response of DMSO control in [3] is 110% (inactive). For the same compound, the double positive events in [5] was 63%. For the same compound, the vesicle binding response in experiment [5] is 171% (inactive). Besides, the inhibition in [6] was 28.8% (inactive); in experiment [10] it was -12.3% (inactive); in experiment [14], 10% (inactive). In addition, the superoxide response (% of plate) in experiment [7] was 99.7% (inactive). In experiment [8], the aptamer binding inhibition is 2% (inactive). The response is 2.53% (inactive) in experiment [9] and 2.25% (inactive) in experiment [11]. The binding (% of control) in experiment [12] was 98% (inactive). Further, the efflux inhibition (fraction of control) in [13] is -0.24 (inactive). Further, the differentiation response in [15] was -0.82% (inactive).
On to `COc1ccc(C(=O)Nc2ccccc2C(=O)NCCCn2ccnc2)cc1`, for which, in [1], the percent of DMSO control GFP was 91.3% (inactive). For the same compound, the GFP response vs DMSO in experiment [2] was 115% (inactive); in experiment [4], 75.4% (inactive). The percent response of DMSO control in [3] was 93.9% (inactive). In addition, the double positive events in [5] came out at 59.2%. Further, the vesicle binding response in [5] was 82.8% (inactive). Besides, the inhibition was 1.61% (inactive) in [6], 7.74% (inactive) in [10] and 12% (inactive) in [14]. Moreover, the superoxide response (% of plate) in [7] is 101% (inactive). Further, the aptamer binding inhibition in experiment [8] was 5% (inactive). For the same compound, the figures for the response in experiment [9] and in [11] were -7.51% (inactive) and -1.7% (inactive), respectively. For the same compound, in experiment [12], the binding (% of control) is 104% (inactive). Further, the efflux inhibition (fraction of control) in experiment [13] is 0.23 (inactive). In addition, in experiment [15], the differentiation response is -4.91% (inactive).
Consider `CC1(C)C2CCC1(C)C(OCC[N+](C)(C)CC(=O)OC1CCCCC1)C2` (stereo not drawn), for which the percent of DMSO control GFP in [1] is 88% (inactive). Moreover, the GFP response vs DMSO in [2] is 104% (inactive); in experiment [4], 78.1% (inactive). In addition, the percent response of DMSO control in [3] was 104% (inactive). This compound had a double positive events in experiment [5] of 70%. Moreover, in experiment [5], the vesicle binding response was 196% (inactive). The inhibition in experiment [6] was 12.3% (inactive); in experiment [10] it was -2.94% (inactive); in [14], 6% (inactive). In addition, the superoxide response (% of plate) in [7] is 95.2% (inactive). Moreover, the aptamer binding inhibition in experiment [8] is -4% (inactive). Also, the response in experiment [9] is -4.15% (inactive); in experiment [11] it was 3.18% (inactive). In addition, the binding (% of control) in [12] was 109% (inactive). Further, the efflux inhibition (fraction of control) in experiment [13] is -0.06 (inactive). Besides, the differentiation response in [15] was -5.73% (inactive).
For the compound `CC1CNCCN1S(=O)(=O)c1cccc2cnccc12` (stereo not drawn), the percent of DMSO control GFP in [1] was 95% (inactive). Further, the percent response of DMSO control in [3] is 104% (inactive). Also, the GFP response vs DMSO in experiment [4] is 111% (inactive). Moreover, the GFP response, % of DMSO in experiment [16] was 91.3% (inactive). This compound registered a double positive events in experiment [5] of 62.9%. Further, the vesicle binding response in experiment [5] was 918% (inactive). Besides, the figures for the inhibition in [6], in [10] and in experiment [14] were 17.2% (inactive), -9.84% (inactive) and 2% (inactive), respectively. Moreover, the superoxide response (% of plate) in experiment [7] is 91.3% (inactive). Besides, in [8], the aptamer binding inhibition is 3% (inactive). Moreover, the response was -6.28% (inactive) in experiment [9] and 1.37% (inactive) in [11]. The binding (% of control) in experiment [12] is 96.3% (inactive). In addition, the efflux inhibition (fraction of control) in experiment [13] is -0.07 (inactive). In [15], the differentiation response is 14.9% (inactive).
With `O=C(/C=C/c1ccnc2ccccc12)c1cccs1`, the GFP response vs DMSO in experiment [17] is 101% (inactive); in experiment [17] (setting [21]) it was 98.8%; in [17] (setting [22]), 99.5%; in experiment [19] it was 126% (inactive). Moreover, the GFP response relative to DMSO is 172% (active) in experiment [18], 156% in experiment [18] (setting [23]) and 171% in experiment [18] (setting [24]). The results for the GFP response, % of DMSO in experiment [20], in [20] (setting [21]) and in experiment [20] (setting [22]) were 90.7% (inactive), 94.6% and 84%, respectively.
Turning to `O=C(Nc1c(-c2ccccc2)nc2ccccn12)c1ccco1`, the GFP response vs DMSO is 100% (inactive) in [17], 102% in experiment [17] (setting [21]), 99.8% in [17] (setting [22]) and 98.3% (inactive) in experiment [19]. Besides, the GFP response relative to DMSO was 99.2% (inactive) in experiment [18], 94.4% in [18] (setting [23]) and 96.1% in experiment [18] (setting [24]). The values for the GFP response, % of DMSO in [20] and in experiment [20] (setting [22]) were 103% (inactive) and 106%, respectively.
Consider `O=C1C(Cl)=C(Nc2ccccc2O)C(=O)N1CCc1ccccc1`, for which the GFP response vs DMSO in experiment [17] is 98% (inactive); in experiment [17] (setting [21]) it was 97.8%; in experiment [17] (setting [22]), 97.9%; in experiment [19], 112% (inactive). Further, the results for the GFP response relative to DMSO in [18], in [18] (setting [23]) and in [18] (setting [24]) were 103% (inactive), 101% and 104%, respectively. Besides, the GFP response, % of DMSO in experiment [20] was 106% (inactive); in experiment [20] (setting [21]) it was 104%; in [20] (setting [22]), 104%.
